The text below walks through data of ChEMBL document CHEMBL3988442, “University of Dundee, Small-Polar-MMV Screening Library” (2021).

Molecules are shown by their SMILES. For some assays here: Potency and affinity values are given separately.

What all share (design): scale not given: direction of the effect not stated beside the values
Experiment [1] addresses Protein translocase subunit SecA (Escherichia coli (strain K12)) (UniProt P10408). Put plainly: Assay to Identify E. coli SecA ATPase Inhibitors. It counts as functional. To be noted: 30 µM.
The target of experiment [2] is T1, Ubiquitin-activating enzyme e1, putative (Leishmania donovani (strain BPK282A1)) (UniProt E9BSI1).
T1 sequence (whole entry): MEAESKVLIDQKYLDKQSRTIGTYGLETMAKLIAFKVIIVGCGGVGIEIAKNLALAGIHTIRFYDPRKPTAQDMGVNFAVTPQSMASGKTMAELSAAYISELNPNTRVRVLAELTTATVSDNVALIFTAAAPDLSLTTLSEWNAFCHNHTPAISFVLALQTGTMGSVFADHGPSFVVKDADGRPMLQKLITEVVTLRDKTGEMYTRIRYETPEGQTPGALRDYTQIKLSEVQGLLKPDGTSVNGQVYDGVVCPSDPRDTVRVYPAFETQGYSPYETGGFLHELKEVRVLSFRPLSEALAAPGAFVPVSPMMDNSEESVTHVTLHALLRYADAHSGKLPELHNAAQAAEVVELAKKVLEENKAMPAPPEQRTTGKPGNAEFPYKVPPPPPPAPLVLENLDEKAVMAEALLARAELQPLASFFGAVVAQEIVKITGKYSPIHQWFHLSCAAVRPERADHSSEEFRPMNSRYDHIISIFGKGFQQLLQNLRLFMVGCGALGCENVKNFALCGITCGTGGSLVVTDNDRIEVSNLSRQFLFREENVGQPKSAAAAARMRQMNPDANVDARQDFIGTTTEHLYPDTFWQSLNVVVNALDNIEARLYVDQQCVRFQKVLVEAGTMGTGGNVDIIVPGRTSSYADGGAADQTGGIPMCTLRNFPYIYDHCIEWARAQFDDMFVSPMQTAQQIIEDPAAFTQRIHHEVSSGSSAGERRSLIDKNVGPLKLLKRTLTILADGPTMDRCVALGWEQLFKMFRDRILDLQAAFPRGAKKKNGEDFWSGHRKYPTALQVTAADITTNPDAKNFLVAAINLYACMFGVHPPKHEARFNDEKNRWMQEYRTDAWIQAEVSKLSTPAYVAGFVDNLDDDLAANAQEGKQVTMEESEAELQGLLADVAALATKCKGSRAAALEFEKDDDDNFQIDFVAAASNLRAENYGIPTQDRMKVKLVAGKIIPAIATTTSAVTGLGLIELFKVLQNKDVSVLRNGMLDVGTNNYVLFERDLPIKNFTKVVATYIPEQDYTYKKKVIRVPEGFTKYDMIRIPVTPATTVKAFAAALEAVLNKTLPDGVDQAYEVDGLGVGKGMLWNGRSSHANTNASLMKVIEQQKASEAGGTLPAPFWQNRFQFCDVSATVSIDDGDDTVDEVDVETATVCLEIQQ
Description: Leishmania donovani Ubiquitin Activating Enzyme (LdE1). Type of experiment: functional. To be noted: 30 µM.

The target in experiment [3] is AMP-activated protein kinase, AMPK (Homo sapiens) (UniProt P54646+O43741+P54619+Q9UGJ0+Q9Y478+Q13131+Q9UGI9). Description: AMP-dependent Kinase enzyme assay. An in vitro enzyme assay that detects ADP turnover that is directly proportional to AMPK activity. This uses naive AMPK that is activated during the assay with MK-8722. Type of experiment: functional. To be noted: 30 µM.

Experiment [4] deals with Sialic acid-binding Ig-like lectin 9 (Homo sapiens) (UniProt Q9Y336). Description: Hs-Siglec9 ALPHAscreen SOP 20170721. To be noted: 10 µM.
Chain of Sialic acid-binding Ig-like lectin 9 (Homo sapiens) (Q9Y336 whole entry): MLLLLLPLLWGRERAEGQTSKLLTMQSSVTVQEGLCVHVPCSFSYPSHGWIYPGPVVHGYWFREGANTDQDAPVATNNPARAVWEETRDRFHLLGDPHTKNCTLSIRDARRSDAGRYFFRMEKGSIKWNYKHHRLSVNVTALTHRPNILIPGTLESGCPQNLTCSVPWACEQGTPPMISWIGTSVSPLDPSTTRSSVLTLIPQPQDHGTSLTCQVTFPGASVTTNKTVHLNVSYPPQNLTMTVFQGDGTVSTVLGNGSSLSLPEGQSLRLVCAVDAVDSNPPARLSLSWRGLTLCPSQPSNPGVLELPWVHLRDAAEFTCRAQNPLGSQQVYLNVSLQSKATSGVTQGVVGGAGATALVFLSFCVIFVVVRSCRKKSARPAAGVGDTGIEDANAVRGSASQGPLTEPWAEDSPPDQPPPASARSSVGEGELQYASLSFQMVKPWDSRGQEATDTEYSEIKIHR
A further experiment relates to Trypanosoma cruzi. Put plainly: Trypanosoma cruzi phosphomannomutase and mannose-1-phosphate guanylyltransferase assay. It counts as functional. To be noted: 10 µM.
For experiment [5], the target named is T2, Arginase-2, mitochondrial (Homo sapiens) (UniProt P78540).
T2 sequence (whole entry): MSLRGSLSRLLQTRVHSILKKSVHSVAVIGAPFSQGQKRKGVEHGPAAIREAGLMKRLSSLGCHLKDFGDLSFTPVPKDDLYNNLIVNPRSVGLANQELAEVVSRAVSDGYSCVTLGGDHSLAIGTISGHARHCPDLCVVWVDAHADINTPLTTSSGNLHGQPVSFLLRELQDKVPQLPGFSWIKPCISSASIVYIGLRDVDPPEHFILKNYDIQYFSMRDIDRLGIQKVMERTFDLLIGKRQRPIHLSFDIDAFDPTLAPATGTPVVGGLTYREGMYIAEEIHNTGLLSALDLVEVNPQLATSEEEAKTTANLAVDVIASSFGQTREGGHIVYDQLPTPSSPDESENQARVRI
Put plainly: in vitro enzyme assay to detect the production of urea directly proportional to the activity of Arginase II. Also: in the data most compounds retested in dose-response had high values. It counts as functional. To be noted: 33.3 µM.

Experiment [6] has as its target T3, Proteasome subunit beta (Trypanosoma cruzi) (UniProt O96673).
T3 sequence (whole entry): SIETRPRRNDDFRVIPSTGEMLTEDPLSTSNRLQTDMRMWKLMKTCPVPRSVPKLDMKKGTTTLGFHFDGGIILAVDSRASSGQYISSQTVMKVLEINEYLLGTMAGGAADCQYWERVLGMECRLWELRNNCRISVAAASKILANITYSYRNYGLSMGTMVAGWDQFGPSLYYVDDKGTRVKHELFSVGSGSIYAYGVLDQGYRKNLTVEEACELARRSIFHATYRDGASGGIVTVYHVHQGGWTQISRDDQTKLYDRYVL
Description: Trypanosoma cruzi proteasome chymotrypsin-like activity (TcProtChymo) assay. Also: in the data most compounds retested in dose-response had high values. The conditions noted are these: 9.37 µM. Type of experiment: functional.

The species entered for a further experiment is Homo sapiens. Description: To identify inhibition of the IFN signalling (Jak-Stat) pathway via expression of an eGFP reporter gene under the control of an IFN-stimulated response element (ISRE) containing MxA promoter. It counts as functional. The conditions noted are these: 30 µM.
For experiment [7], the target named is T4, Tyrosyl-tRNA synthetase, putative (Trypanosoma cruzi (strain CL Brener)) (UniProt Q4DSP6).
T4 sequence (whole entry): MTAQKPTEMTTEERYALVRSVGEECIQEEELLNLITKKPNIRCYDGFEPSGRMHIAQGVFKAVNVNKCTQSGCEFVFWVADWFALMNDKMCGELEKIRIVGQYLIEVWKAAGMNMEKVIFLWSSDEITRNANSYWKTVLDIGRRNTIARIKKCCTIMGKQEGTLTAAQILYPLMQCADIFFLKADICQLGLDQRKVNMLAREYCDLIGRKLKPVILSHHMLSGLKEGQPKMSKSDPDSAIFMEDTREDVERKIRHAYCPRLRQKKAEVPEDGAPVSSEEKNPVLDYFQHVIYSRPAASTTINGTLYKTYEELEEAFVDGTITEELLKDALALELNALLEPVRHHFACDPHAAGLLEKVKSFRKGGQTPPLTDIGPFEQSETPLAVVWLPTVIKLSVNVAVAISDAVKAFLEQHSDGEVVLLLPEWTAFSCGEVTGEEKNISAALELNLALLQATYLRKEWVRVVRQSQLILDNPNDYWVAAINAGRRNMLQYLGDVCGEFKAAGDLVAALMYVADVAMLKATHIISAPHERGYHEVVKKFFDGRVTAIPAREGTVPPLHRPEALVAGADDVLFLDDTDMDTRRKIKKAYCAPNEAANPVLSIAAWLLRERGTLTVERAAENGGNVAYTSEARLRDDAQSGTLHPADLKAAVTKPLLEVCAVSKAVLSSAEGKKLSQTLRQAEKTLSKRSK
Description: Trypanosoma cruzi tyrosyl tRNA synthetase (TcYRS) _High Tyrosine SOP. Also: in the data most compounds retested in dose-response had high values. To be noted: 30 µM. Type of experiment: functional.

Experiment [8] addresses T4, Tyrosyl-tRNA synthetase, putative (Trypanosoma cruzi (strain CL Brener)). Put plainly: Trypanosoma cruzi tyrosyl tRNA synthetase (TcYRS) SOP. It counts as functional. To be noted: 30 µM.
Experiment [9] concerns the target Chromo domain-containing protein 1 (Saccharomyces cerevisiae (strain ATCC 204508 / S288c) (Baker's yeast)) (UniProt P32657). Description: ScCHD-1 Enzyme Inhibition Assay. Also: in the data most compounds retested in dose-response had high values. Type of experiment: functional. To be noted: 30 µM.

Chain of Protein translocase subunit SecA (Escherichia coli (strain K12)) (P10408 whole entry): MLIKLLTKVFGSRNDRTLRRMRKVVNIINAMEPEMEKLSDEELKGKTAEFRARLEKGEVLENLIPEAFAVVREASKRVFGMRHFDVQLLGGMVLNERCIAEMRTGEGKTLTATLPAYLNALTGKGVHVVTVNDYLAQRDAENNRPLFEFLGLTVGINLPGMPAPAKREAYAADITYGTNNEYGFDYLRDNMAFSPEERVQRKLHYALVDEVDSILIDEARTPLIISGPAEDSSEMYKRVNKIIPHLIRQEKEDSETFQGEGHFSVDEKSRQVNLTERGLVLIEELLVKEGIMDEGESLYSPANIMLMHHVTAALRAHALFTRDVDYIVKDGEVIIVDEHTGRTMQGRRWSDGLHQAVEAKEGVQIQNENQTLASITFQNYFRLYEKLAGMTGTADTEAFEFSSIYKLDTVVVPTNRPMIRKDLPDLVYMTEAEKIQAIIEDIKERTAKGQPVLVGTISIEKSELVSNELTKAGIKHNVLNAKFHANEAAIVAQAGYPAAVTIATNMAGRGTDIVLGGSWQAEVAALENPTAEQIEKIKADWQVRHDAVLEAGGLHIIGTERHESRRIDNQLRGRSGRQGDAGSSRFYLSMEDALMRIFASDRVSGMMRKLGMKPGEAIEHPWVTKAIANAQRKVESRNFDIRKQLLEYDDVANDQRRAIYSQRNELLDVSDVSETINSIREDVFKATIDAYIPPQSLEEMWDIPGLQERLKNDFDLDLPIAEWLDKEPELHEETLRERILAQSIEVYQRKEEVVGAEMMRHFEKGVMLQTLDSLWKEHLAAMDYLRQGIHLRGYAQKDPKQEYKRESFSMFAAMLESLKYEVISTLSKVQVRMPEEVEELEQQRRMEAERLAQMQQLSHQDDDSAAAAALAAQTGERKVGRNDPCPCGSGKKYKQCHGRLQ
Chain of Chromo domain-containing protein 1 (Saccharomyces cerevisiae (strain ATCC 204508 / S288c) (Baker's yeast)) (P32657 whole entry, the tested form may be a part): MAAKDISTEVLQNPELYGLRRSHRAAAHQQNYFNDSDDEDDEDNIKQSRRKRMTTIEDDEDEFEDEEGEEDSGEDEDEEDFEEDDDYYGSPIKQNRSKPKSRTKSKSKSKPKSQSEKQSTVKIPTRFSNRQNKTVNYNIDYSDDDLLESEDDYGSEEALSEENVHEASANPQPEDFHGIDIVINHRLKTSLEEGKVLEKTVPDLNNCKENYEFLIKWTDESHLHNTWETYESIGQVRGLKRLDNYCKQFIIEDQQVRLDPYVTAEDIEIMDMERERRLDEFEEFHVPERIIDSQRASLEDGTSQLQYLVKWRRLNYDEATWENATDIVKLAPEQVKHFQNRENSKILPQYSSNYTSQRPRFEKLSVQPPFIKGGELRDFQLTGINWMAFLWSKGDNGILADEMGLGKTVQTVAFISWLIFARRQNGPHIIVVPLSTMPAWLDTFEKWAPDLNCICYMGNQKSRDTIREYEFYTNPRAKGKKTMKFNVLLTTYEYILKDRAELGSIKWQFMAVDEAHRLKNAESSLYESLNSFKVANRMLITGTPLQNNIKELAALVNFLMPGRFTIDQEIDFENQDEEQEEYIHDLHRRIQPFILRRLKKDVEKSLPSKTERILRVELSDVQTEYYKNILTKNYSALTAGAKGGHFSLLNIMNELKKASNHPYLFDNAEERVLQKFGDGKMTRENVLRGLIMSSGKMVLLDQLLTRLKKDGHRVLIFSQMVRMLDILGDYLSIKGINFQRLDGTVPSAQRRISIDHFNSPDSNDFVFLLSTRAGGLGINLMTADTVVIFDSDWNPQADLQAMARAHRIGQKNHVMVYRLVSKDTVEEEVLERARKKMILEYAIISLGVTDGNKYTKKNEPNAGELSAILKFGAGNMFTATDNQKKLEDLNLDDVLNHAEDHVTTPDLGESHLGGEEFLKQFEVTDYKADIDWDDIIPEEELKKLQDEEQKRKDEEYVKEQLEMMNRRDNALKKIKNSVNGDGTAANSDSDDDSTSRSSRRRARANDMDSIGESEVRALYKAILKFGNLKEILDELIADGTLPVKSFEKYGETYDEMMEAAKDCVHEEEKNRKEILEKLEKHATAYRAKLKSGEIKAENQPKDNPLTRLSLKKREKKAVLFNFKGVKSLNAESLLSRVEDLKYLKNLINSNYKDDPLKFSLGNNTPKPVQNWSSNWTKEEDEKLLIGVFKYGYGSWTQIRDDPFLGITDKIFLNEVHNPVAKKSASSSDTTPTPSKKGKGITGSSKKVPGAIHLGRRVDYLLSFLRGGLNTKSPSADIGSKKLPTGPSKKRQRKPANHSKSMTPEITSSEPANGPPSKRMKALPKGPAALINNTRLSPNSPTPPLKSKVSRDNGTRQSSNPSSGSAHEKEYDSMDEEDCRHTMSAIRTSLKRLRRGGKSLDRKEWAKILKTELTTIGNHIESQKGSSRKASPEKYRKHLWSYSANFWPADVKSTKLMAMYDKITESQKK

Regarding `COc1c(CNCc2ccnc(N3CCCC3)c2)c(C)nn1C`, the Percent Effect in [1] is -5.03%; in experiment [2], 3.8%; in experiment [3] it was -1.28%; in experiment [4] it was 2.4%; in the experiment on Trypanosoma cruzi, 0.103%; in [5], -0.215%. Besides, the Percent Effect in experiment [6] was -4.12%; in the experiment listed under Homo sapiens, 7.98%; in experiment [7] it was 7.29%; in [8] it was 15.2%; in [9], -7.79%.
`CCOc1ccc(C(C)NC(=O)N2CCC(C(N)=O)CC2)cc1OC` (stereo not given): the Percent Effect in [1] is -4.66%; in experiment [2] it was 10.8%; in [3], 4.64%; in experiment [4], 6.99%; with Trypanosoma cruzi, 6.76%; in [5], 1.43%. The Percent Effect in experiment [6] was 14.7%; in the experiment filed under Homo sapiens, 4.99%; in experiment [7], 5.82%; in experiment [8], 12.2%; in [9], -0.606%.
Take `CCc1[nH]ncc1C(=O)N1CCCN(Cc2cnn(C(C)C)c2)CC1`: the Percent Effect was -1.61% in [1]; 29.7% in [2]; -18.5% in [3]; -5.54% in experiment [4]; 4.62% in the experiment on Trypanosoma cruzi; -18% in [5]. Besides, the Percent Effect in experiment [6] was 18.7%; in the experiment filed under Homo sapiens, 24.4%; in experiment [7] it was 3.45%; in experiment [8], 13.6%; in experiment [9] it was -9.88%.
On to `Cc1cc(C2CCCN2CCCc2nc3ccccc3o2)on1` (stereo not given), for which the Percent Effect in experiment [1] is 0.895%; in experiment [2], 5.41%; in [3], -3.23%; in experiment [4], 0.643%; in the experiment with Trypanosoma cruzi, -3.87%; in experiment [5], 21.6%. Also, the Percent Effect in [6] was 1.62%; in the experiment listed under Homo sapiens, 2.07%; in [7], 4.43%; in experiment [8], 6.17%; in experiment [9], -3.04%.
Regarding `N#Cc1ccc(OCCOc2ccccc2C(=O)N2CCOCC2)cc1`, the Percent Effect is -0.304% in experiment [1]; 7.79% in experiment [2]; -1.44% in experiment [3]; 10.7% in experiment [4]; 1.28% in the experiment with Trypanosoma cruzi; -11% in experiment [5]. The Percent Effect was 12.8% in [6]; -19.7% in the experiment filed under Homo sapiens; 4.3% in [7]; 13.6% in [8]; -2.37% in [9].
For `CNCC(=O)N1CCCC(c2cccc(Nc3nc(C)cc(C)n3)n2)C1` (stereo not given), the Percent Effect in experiment [1] is -3.22%; in [2], 28.4%; in experiment [3], 6.16%; in experiment [4] it was -10.1%; in the experiment on Trypanosoma cruzi, 3.56%; in experiment [5], -5.34%. Besides, the Percent Effect in experiment [6] is 14.3%; in the experiment filed under Homo sapiens, 22%; in [7], 3.23%; in experiment [8], 11.7%; in experiment [9], -21.5%.
Consider `CCCc1nc(C(=O)N2CCCn3nc(CCC(=O)O)cc3C2)cs1`, for which the Percent Effect was -7.52% in experiment [1]; 5.41% in experiment [2]; 2.34% in experiment [3]; 4.25% in experiment [4]; 1.54% in the experiment on Trypanosoma cruzi; 2.38% in [5]. The Percent Effect in [6] was 11%; in the experiment listed under Homo sapiens it was 3.31%; in experiment [7] it was 3.7%; in experiment [8], 9.76%; in experiment [9], -5.37%.
`CC(=O)Nc1c(C)cnn1Cc1cc(F)ccc1F`: the Percent Effect in [1] is -3.16%; in experiment [2], 0%; in experiment [3], 0.653%; in [4], 2.06%; in the experiment with Trypanosoma cruzi it was -3.99%; in experiment [5] it was 1.56%. The Percent Effect was 2.09% in experiment [6]; 12.2% in the experiment filed under Homo sapiens; 2.73% in experiment [7]; 6.17% in [8]; -0.196% in experiment [9].
Take `Cc1ccc(CN2CCc3ncnc(-c4ccc(F)cc4)c3CC2)o1`: the Percent Effect is -0.438% in experiment [1]; 5.33% in [2]; 3.65% in experiment [3]; 4.4% in experiment [4]; -1.93% with Trypanosoma cruzi; -50.4% in experiment [5]. The Percent Effect was 12.5% in experiment [6]; -0.337% in the experiment filed under Homo sapiens; 1.04% in experiment [7]; 12.5% in experiment [8]; -9.77% in [9].
Take `CC(C)(C)c1noc(CN2CCN(C(=O)c3cccs3)CC2)n1`: the Percent Effect was -2.39% in [1]; 10.4% in [2]; 4.2% in experiment [3]; -5.86% in experiment [4]; -4.68% in the experiment on Trypanosoma cruzi; 4.27% in [5]. The Percent Effect in experiment [6] was 10.3%; in the experiment listed under Homo sapiens, 19.4%; in [7], 7.77%; in [8] it was 14.6%; in experiment [9], -7.8%.
